Some test systems named below: NCI-H23 lung; NCI-H226 lung; NCI-H322M lung; HOP-62 NSCLC; NCI-H460 lung; HOP-92 NSCLC; A549/ATCC NSCLC; 786-0 renal; COLO 205 colon; DU-145 prostate; K-562 leukemia; MALME-3M melanoma; MDA-MB-231 breast; RXF 393 renal; SF-268 CNS; SF-295 CNS; SF-539 CNS; UACC-257 melanoma; M14 melanoma; NCI-H522 lung.
What all share (test): NCI-60 one-dose screen, 48 h (100 = growth as untreated, 0 = no growth, -100 = all killed)
Common to all, as to settings: 10 µM unless noted

Where “and” joins values, the source holds several entries; their conditions need not be identical. Identical values can stand only once. This is part of a sample that, as a whole, favours compounds with a hit. Of some 83,000 tested, about 20% had one in any assay.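 How to read the values: 0–100, growth inhibition (40 = 60% inhibited); 0, no net growth; -100 to 0, cell death (-40 = 40% of starting cells died; -100 = all dead).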 Calls of active or inactive are those of the source. Rule for the calls: active = growth percent below 10; inactive = the rest.

Turning to `CC1=CC(=O)C=CC1=Nc1ccc(N(C)C)cc1`, the growth in the assay with NCI-H23 lung was 87% (inactive) and -21.1% (active); with NCI-H226 lung, 95.6% (inactive) and 70.4% (inactive); in the assay on NCI-H322M lung, 99.2% (inactive) and 88.2% (inactive); with HOP-62 NSCLC it was 92.4% (inactive) and 72% (inactive); with NCI-H460 lung, 103% (inactive) and 70.1% (inactive); in the assay on HOP-92 NSCLC, 81.2% (inactive) and 7.79% (active). The growth is 101% (inactive) and 58.7% (inactive) in the assay on A549/ATCC NSCLC; 95.2% (inactive) and 76% (inactive) in the assay with 786-0 renal; 71.1% (inactive) and -30.2% (active) with COLO 205 colon; 107% (inactive) and 71.8% (inactive) in the assay on DU-145 prostate; 62% (inactive) and 7.74% (active) with K-562 leukemia; 112% (inactive) and 66.4% (inactive) with MALME-3M melanoma. The growth with MDA-MB-231 breast was 87.1% (inactive); in the assay on RXF 393 renal, 93.2% (inactive) and 50.6% (inactive); in the assay on SF-268 CNS, 93.9% (inactive) and 66.9% (inactive); with SF-295 CNS, 84.7% (inactive) and 65.6% (inactive); with SF-539 CNS, 94.1% (inactive) and 44.5% (inactive); in the assay with UACC-257 melanoma, 82% (inactive). Besides, the growth in the assay on M14 melanoma was 93.5% (inactive) and 41.1% (inactive).

For `O=C(NC(CSSCC(NC(=O)OCc1ccccc1)C(=O)O)C(=O)O)OCc1ccccc1` (configuration not stated), the growth in the assay with NCI-H23 lung is 93.2% (inactive) and 97.3% (inactive); with NCI-H226 lung, 86.1% (inactive); in the assay on NCI-H322M lung it was 92.9% (inactive) and 102% (inactive); with HOP-62 NSCLC, 95% (inactive) and 81.8% (inactive); with NCI-H460 lung it was 95% (inactive) and 107% (inactive); with HOP-92 NSCLC it was 63.8% (inactive) and 78.5% (inactive). Also, the growth in the assay on A549/ATCC NSCLC was 80.5% (inactive); in the assay with 786-0 renal it was 91.2% (inactive) and 91.1% (inactive); in the assay on COLO 205 colon, 96.4% (inactive) and 91.5% (inactive); in the assay on DU-145 prostate it was 101% (inactive) and 118% (inactive); with K-562 leukemia it was 84.7% (inactive) and 78.1% (inactive); in the assay on MALME-3M melanoma it was 86.6% (inactive) and 104% (inactive). Besides, the growth in the assay with MDA-MB-231 breast is 90.5% (inactive) and 108% (inactive); with RXF 393 renal it was 81% (inactive) and 113% (inactive); with SF-268 CNS, 92.4% (inactive) and 107% (inactive); in the assay with SF-295 CNS, 89.6% (inactive) and 103% (inactive); with SF-539 CNS it was 93.7% (inactive) and 91.8% (inactive); in the assay with UACC-257 melanoma, 91.9% (inactive). Moreover, in the assay on M14 melanoma, the growth was 93.5% (inactive) and 88.9% (inactive).

On to `COc1cc(Cl)ccc1C`, for which the growth in the assay on NCI-H23 lung is 90.3% (inactive); in the assay on NCI-H226 lung, 98.3% (inactive); in the assay on NCI-H322M lung, 85.6% (inactive); in the assay with HOP-62 NSCLC, 99.5% (inactive); in the assay with NCI-H460 lung, 34% (inactive); in the assay on HOP-92 NSCLC, 99.3% (inactive). The growth is 57% (inactive) in the assay on NCI-H522 lung; 100% (inactive) with 786-0 renal; 94.1% (inactive) in the assay with COLO 205 colon; 5.38% (active) with DU-145 prostate; 83.3% (inactive) with K-562 leukemia; 93.7% (inactive) with MALME-3M melanoma. Besides, the growth with MDA-MB-231 breast was 85.9% (inactive); in the assay with RXF 393 renal, 91.2% (inactive); with SF-268 CNS, 83.9% (inactive); in the assay on SF-295 CNS, 79.2% (inactive); with SF-539 CNS it was 104% (inactive); with UACC-257 melanoma, 85% (inactive). Further, the growth in the assay with M14 melanoma was 95.8% (inactive).

Take `O=C1C=CC[C@H](/C=C/c2ccccc2)O1`: the growth with NCI-H23 lung is 37.8% (inactive) and 40.7% (inactive); in the assay with NCI-H226 lung, 29.8% (inactive) and -33% (active); in the assay with NCI-H322M lung it was 25.5% (inactive) and 4.12% (active); in the assay on HOP-62 NSCLC, 64.7% (inactive) and -48.7% (active); in the assay on NCI-H460 lung, 4.39% (active) and -32.3% (active); with HOP-92 NSCLC, 10.3% (inactive) and -15.8% (active). Also, the growth was 12.2% (inactive) and 7.95% (active) in the assay on A549/ATCC NSCLC; 48.2% (inactive) and -27.8% (active) in the assay on 786-0 renal; 57.9% (inactive) and -70.8% (active) with COLO 205 colon; -3.41% (active) and 0.622% (active) in the assay on DU-145 prostate; 14.6% (inactive) and -20.2% (active) in the assay on K-562 leukemia; 61.9% (inactive) and 55.5% (inactive) with MALME-3M melanoma. The growth with MDA-MB-231 breast was 55.6% (inactive) and 36.6% (inactive); with SF-268 CNS, 7.78% (active) and 7.94% (active); in the assay on SF-295 CNS, -0.286% (active) and 0.195% (active); in the assay with SF-539 CNS, 13.2% (inactive) and -60.2% (active); with UACC-257 melanoma it was 47% (inactive) and 15.3% (inactive); in the assay on M14 melanoma, 53.7% (inactive) and 27.8% (inactive).

`CCOCCC(=O)O`: the growth in the assay on NCI-H23 lung is 110% (inactive); in the assay on NCI-H226 lung, 99.4% (inactive); in the assay on NCI-H322M lung it was 113% (inactive); with HOP-62 NSCLC, 115% (inactive); in the assay with NCI-H460 lung, 102% (inactive); in the assay with HOP-92 NSCLC, 80.5% (inactive). In addition, the growth is 103% (inactive) with 786-0 renal; 110% (inactive) with COLO 205 colon; 121% (inactive) with DU-145 prostate; 108% (inactive) with K-562 leukemia; 116% (inactive) in the assay with MALME-3M melanoma; 105% (inactive) with MDA-MB-231 breast. Further, the growth is 108% (inactive) in the assay with RXF 393 renal; 112% (inactive) with SF-268 CNS; 102% (inactive) in the assay with SF-295 CNS; 102% (inactive) in the assay with SF-539 CNS; 114% (inactive) with UACC-257 melanoma; 102% (inactive) in the assay with M14 melanoma.

Turning to `CNc1ccc(O)cc1`, the growth was 114% (inactive) and 104% (inactive) with NCI-H23 lung; 85.2% (inactive) and 93.6% (inactive) in the assay on NCI-H226 lung; 122% (inactive) and 98.3% (inactive) with NCI-H322M lung; 104% (inactive) in the assay with HOP-62 NSCLC; 105% (inactive) and 115% (inactive) with NCI-H460 lung; 102% (inactive) in the assay on HOP-92 NSCLC. Moreover, the growth in the assay with A549/ATCC NSCLC is 104% (inactive) and 114% (inactive); with 786-0 renal, 109% (inactive) and 106% (inactive); in the assay with COLO 205 colon, 132% (inactive) and 117% (inactive); with DU-145 prostate, 121% (inactive) and 113% (inactive); with K-562 leukemia, 104% (inactive) and 118% (inactive); in the assay with MALME-3M melanoma it was 110% (inactive) and 107% (inactive). Besides, the growth in the assay on MDA-MB-231 breast is 104% (inactive) and 98.9% (inactive); in the assay with RXF 393 renal it was 95.6% (inactive) and 114% (inactive); in the assay with SF-268 CNS, 121% (inactive) and 113% (inactive); in the assay on SF-295 CNS it was 101% (inactive); in the assay on SF-539 CNS, 104% (inactive) and 107% (inactive); with UACC-257 melanoma, 91.5% (inactive) and 115% (inactive). In addition, the growth in the assay with M14 melanoma was 118% (inactive) and 113% (inactive).
